# Autofluor counter = counter-screen for toxin protease inhibitors: compound fluorescence; fluorescence intensity (concentration not given with the values); compound autofluorescence counterscreen, microsphere flow cytometry; active compounds read high; AID 624483; 360,000 compounds, 3.1% hits; in the data active = fluorescence intensity above about 16000; inconclusive = no clear call, values can overlap the other calls
# BoNT A protease = inhibitors of Botulinum neurotoxin A light chain protease | 360,000 compounds, 0.17% hits | AID 588499 | inhibition, % at 10 µM | multiplex microsphere protease substrate cleavage, flow cytometry
# Anthrax LF inh2 = blocks Bacillus anthracis lethal factor protease; P15917; multiplex microsphere protease cleavage assay, LF; inhibition, % at 10 µM; 360,000 compounds, 0.12% hits
# Target sequence (P15917 whole entry, looked up): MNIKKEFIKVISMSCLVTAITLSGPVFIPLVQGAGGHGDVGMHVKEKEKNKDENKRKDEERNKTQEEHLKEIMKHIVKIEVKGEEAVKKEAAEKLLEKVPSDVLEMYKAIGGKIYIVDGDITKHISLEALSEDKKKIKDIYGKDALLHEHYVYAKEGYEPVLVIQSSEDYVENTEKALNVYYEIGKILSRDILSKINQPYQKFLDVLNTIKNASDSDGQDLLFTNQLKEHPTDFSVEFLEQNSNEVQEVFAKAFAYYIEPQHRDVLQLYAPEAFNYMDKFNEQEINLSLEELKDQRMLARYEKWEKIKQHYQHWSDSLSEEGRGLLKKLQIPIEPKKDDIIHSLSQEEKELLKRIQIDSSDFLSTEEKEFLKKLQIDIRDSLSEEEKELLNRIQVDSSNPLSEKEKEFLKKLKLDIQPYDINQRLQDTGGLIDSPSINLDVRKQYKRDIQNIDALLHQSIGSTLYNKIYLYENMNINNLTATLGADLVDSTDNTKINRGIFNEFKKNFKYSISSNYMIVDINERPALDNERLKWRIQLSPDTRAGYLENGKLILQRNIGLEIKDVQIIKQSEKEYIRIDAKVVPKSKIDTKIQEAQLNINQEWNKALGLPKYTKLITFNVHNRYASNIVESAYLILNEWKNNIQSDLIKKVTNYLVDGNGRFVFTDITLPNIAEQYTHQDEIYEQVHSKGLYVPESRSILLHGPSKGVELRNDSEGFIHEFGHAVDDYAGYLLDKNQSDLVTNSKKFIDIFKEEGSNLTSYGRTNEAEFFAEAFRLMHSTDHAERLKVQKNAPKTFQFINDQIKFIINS
# MazEF act = MazEF (E. coli) toxin RNase activation. FAM/BHQ RNA-DNA oligo cleavage fluorescence, 5 h. AID 504720. 350,000 compounds, 0.32% hits. activation, % at 20 µM. P0AE70; in the data active = activation above about 50%
# BoNT F protease = BoNT F light chain protease inhibition; Multiplex microsphere protease cleavage assay, flow cytometry; 360,000 compounds, 0.22% hits; inhibition, % at 10 µM; AID 588497; in the data active = inhibition above about 35%, passing the limit was not always enough; inconclusive = no clear call, values can overlap the other calls
# Hits are given with their value; - = inactive; ? = inconclusive; . = not tested or not shown. Only some compounds are listed: those with a hit (about 3.6% of all), similar ones and a draw of the others. Rule as the data show it, unless noted: active = inhibition above about 30%; inconclusive = no clear call, values can overlap the other calls; inactive = below that.
SMILES,Autofluor counter,BoNT A protease,Anthrax LF inh2,MazEF act,BoNT F protease
COCCN(C(=S)Nc1ccc(Cl)cc1OC)C1CCN(C(C)=O)CC1,-,-,-,-,-
CCCC1=C(C(=O)OCC)C(c2cccs2)C(C#N)=C(N)O1 (configuration not stated),22890,-,-,-,-
CC(C)(C)c1nc2ccccc2c2nnc(SCC(=O)NCc3ccco3)n12,16855,-,-,-,-
CCOC(=O)N(C)c1c(CC)nc2c(OCCOc3ccccc3)cccn12,-,-,-,.,-
CCOc1ccc(C(=O)C[n+]2cccc3cc(C)ccc32)cc1,25078,-,-,-,79
CN(Cc1ccc(C(F)(F)F)cc1)C(=O)[C@H]1O[C@@H](n2ccc(=O)[nH]c2=O)[C@H](O)[C@@H]1O,-,-,-,.,-
CNc1ccc(C=C2C=Cc3ccccc32)cc1,-,-,-,-,-
CC1=C(C(=O)OC2CCCC2)C(c2ccc(C)o2)C2=C(CC(c3cccs3)CC2=O)N1 (configuration not stated),22029,-,-,-,-
O=C(Nc1cccc(/C=C/c2ccccn2)c1)c1cc(Cl)ccn1,-,-,-,-,-
N/C(=N\OS(=O)(=O)c1ccc(Br)cc1)c1ccncc1,21736,-,-,-,-
O=C(c1cc2cc(Br)ccc2oc1=O)N1CCN(c2ccccn2)CC1,16477,-,-,-,-
O=C(NCc1ccccn1)C1CCCN(Cc2cnn(-c3ccccc3)c2-n2cccc2)C1 (configuration not stated),-,-,-,-,-
CCN(CC)c1ccc2cc(-c3nc4ccccc4[nH]3)c(=O)oc2c1,-,33,-,.,59
Cc1nnc(SCC(=O)NCc2ccccc2)[nH]c1=O,17403,-,-,-,-
COc1ccc(CCNC(=O)c2ccc(CS(=O)(=O)c3ccc(Cl)cc3)o2)cc1OC,17952,-,-,-,-
CCn1ncc(C2=NOC(C(=O)N3CCC(C(N)=O)CC3)C2)c1C (configuration not stated),21518,?,-,-,-
COc1ccccc1-c1c(C)oc2cc(OC(=O)c3ccco3)ccc2c1=O,20703,?,-,-,-
CCOC(=O)N1CCC(NS(=O)(=O)c2cc(C(=O)OC)n(C)c2)CC1,-,-,-,-,-
CCOc1ccc(S(=O)(=O)Nc2cccc(C(=O)NCCCn3ccnc3)c2)cc1,-,-,-,-,-
CC1CCCCC1NC(=O)c1cn(C)c2ccc(S(=O)(=O)N3CCCC3)cc2c1=O (configuration not stated),20217,?,-,-,-
COC(=O)c1ccc(COc2cc(O)c3c(c2)OC(C)(C)CC3=O)cc1,-,-,-,-,-
O=C(c1ccc(C(=O)N2CCCCCC2)cc1)N1CCCCCC1,-,-,-,-,-
Cc1ccc(-c2nc(S(=O)(=O)c3ccc(C)cc3)c(SCC(N)=O)o2)cc1,16360,-,-,-,-
CNc1nc(-c2ccccc2)nnc1C(F)(F)F,22123,?,-,-,-
CCCCc1[nH]c(=O)c(C#N)c2c1CSC(C)(C)C2,22475,-,-,-,-
SMILES,Autofluor counter,BoNT A protease,Anthrax LF inh2,MazEF act,BoNT F protease
Cc1cc(C)c2c(=O)[nH]c(SCC(=O)N3CCCCC3)nc2n1,21909,-,-,-,-
NC1(C(=O)O)CSSC1,-,-,-,-,-
OC(COCc1ccccc1)Cn1cnc2ccccc21 (configuration not stated),16259,?,-,-,-
COC(=O)n1c(=O)oc2cc(S(=O)(=O)N3CCCCC3)ccc21,21823,?,-,-,-
COc1cccc(Cn2c3ccc(NC(=O)Cc4ccccc4C)cc3c(=O)n2C)c1,-,-,-,.,-
C=Cc1cnc([N+](=O)[O-])n1C,-,-,-,-,-
CCNS(=O)(=O)c1ccc(CCC(=O)NCc2ccccn2)cc1,-,-,-,-,?
CCS(=O)(=O)Nc1c(C)n(C)n(-c2ccccc2)c1=O,-,-,-,-,-
O=C1CCCN1CN(C(=O)c1ccc2c(c1)OCO2)c1ccc(F)cc1,21432,?,-,-,-
Cc1ccc(NC(=O)Cn2cccc2)c(C)c1,-,-,-,-,-
Cc1cc(C)cc(NC(=O)C2CCCN(c3nccc(C)n3)C2)c1 (configuration not stated),16127,-,-,-,-
COc1cc2nc(C3CC3)n(NC(=O)c3ccc(Cl)cc3)c(=O)c2cc1OC,-,-,-,-,-
N#Cc1c(Cl)nc(Cl)c2c1CCN(Cc1ccccc1)C2,-,-,-,-,-
O=C(c1ccc(C(F)(F)F)cc1)c1c[nH]c(C(=O)NCCCn2ccnc2)c1,19564,?,-,-,-
CC(=O)Nc1ccc(/C=N/Nc2nncc3ccccc23)cc1,-,-,-,-,48
Cc1ccc(S(=O)(=O)N2C[C@H]3N(C(=O)OC(C)C)N(C(=O)OC(C)C)C[C@H](OC(=O)Nc4cccs4)[C@@]3(O)C2)cc1,-,-,-,-,-
Cc1ccccc1N(Cc1ccccc1F)S(C)(=O)=O,23221,-,-,-,-
COc1ccc(CCN2C(=O)CSC2=Nc2ccc(C(C)C)cc2)cc1OC,-,-,-,-,-
Cc1ccc(O)c(C2=NCCNC(C(F)(F)F)=C2)c1,21465,?,-,-,-
CCn1ncc(C2=NOC(C(=O)NCC(C)C)C2)c1C (configuration not stated),-,-,-,-,-
CCCC(=O)N1CCCC1(C)C(=O)NCc1ccc(F)cc1Cl (configuration not stated),-,-,-,.,-
CCCS(=O)(=O)N1CCN(c2ccccn2)CC1,-,-,-,-,-
CCN1/C(=C\C=C\C2=[N+](CC)c3ccccc3C2(C)C)C(C)(C)c2ccccc21,-,92,-,-,-
Cc1cccc(N(C(=O)c2cnc3n(c2=O)CCS3)C2CCCCC2)c1,22301,-,-,-,-
Cc1ccc(Oc2coc3cc(OC(=O)c4cccs4)ccc3c2=O)cc1,16461,-,-,-,-
SMILES,Autofluor counter,BoNT A protease,Anthrax LF inh2,MazEF act,BoNT F protease
O=S(=O)(Nc1ccccn1)c1ccc(Cl)cc1,23792,-,-,-,-
COc1ccccc1CN(Cc1cc2cc3c(cc2[nH]c1=O)OCCO3)Cc1nnnn1Cc1ccco1,23267,-,-,-,-
CN1CCCC(OC(=O)c2cccc(Br)c2)C1 (configuration not stated),-,-,-,-,?
CC1(C(=O)NS(=O)(=O)c2ccccc2Cl)CCN1C(=O)c1ccccc1 (configuration not stated),-,-,-,.,-
O=c1c2ccccc2cnn1-c1ccc2ccccc2c1,23123,-,-,-,-
O=C(CCCl)Nc1cc(SCCO)cc([N+](=O)[O-])c1,20902,-,-,-,-
O=C(CN1C(=O)C(=O)c2ccccc21)NC1CCCCC1,21596,?,-,-,-
CCN(CC)c1ccc2cc(-c3nnc(-c4ccncc4)o3)c(=O)oc2c1,24761,-,-,-,-
O=[N+]([O-])c1ccc(N/N=C/c2ccccc2)c(F)c1,-,-,-,234,-
COc1ccc(CSc2nnc(-c3ccncc3)n2N)cc1,-,-,-,-,-
